# Laboratory results: PubChem BioAssay (EPA / NIEHS)
# Results filed as inconclusive are left out. Activity calls are given as the source filed them. Rule for the calls: active = hit-call score of the fitted dose curve at least 0.9, where 1 is the maximum; inconclusive = response in the unintended direction; inactive = score below 0.9.
# Experiments:
# [1] = target: Estrogen receptor (Homo sapiens) (UniProt P03372); experiment: OT_ER_ERaERa_1440: Odyssey Thera (OT) 24-hour HEK293T Protein-Complementation Assay for Estrogen Receptor-alpha/-alpha Homodimer (AID 2283349);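 note: hits raise fluorescence above DMSO for agonists and antagonists alike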
# Estrogen receptor (Homo sapiens), sequence (P03372 whole entry, looked up, the tested form may be a part): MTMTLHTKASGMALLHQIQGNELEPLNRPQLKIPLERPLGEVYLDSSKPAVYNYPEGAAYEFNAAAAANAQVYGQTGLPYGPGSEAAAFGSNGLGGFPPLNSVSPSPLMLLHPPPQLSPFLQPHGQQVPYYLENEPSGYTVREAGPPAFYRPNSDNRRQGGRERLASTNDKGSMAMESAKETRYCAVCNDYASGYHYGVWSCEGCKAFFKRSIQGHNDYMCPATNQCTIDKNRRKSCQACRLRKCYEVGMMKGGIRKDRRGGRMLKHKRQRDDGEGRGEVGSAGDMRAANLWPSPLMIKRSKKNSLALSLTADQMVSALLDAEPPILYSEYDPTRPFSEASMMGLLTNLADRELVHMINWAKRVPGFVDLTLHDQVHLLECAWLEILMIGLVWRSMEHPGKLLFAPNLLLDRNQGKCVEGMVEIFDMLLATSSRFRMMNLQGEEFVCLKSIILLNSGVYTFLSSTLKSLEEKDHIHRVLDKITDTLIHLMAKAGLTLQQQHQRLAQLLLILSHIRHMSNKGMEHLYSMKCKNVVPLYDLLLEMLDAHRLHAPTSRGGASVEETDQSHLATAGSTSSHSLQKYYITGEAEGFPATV
# Outline: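 HEK293T, stable ERα LBD (aa 310-547) homodimer PCA; 24 h compound exposure; mean fluorescence intensity (nuclear for agonists, nuclear plus cytoplasmic for antagonists) vs vehicle; positive fitting direction, DMSO baseline.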
# [2] = target: Estrogen receptor (Homo sapiens) (UniProt P03372); experiment: OT_ER_ERaERa_0480: Odyssey Thera (OT) 8-hour HEK293T Protein-Complementation Assay for Estrogen Receptor-alpha/-alpha Homodimer (AID 2283351);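 note: rise in fluorescence from reassembled reporter fragments on ERα LBD homodimer in nucleus or whole cell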
# Outline: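 HEK293T cells stably expressing a PCA pair of ER alpha LBD (residues 310-547) were dosed for 8 hours. The gain in fluorescence intensity, nuclear for agonists and whole-cell for antagonists, was measured by laser scanning cytometry against DMSO vehicle.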
# [3] = target: T1, Estrogen receptor (Homo sapiens) + Estrogen receptor beta (Homo sapiens) (UniProt P03372+Q92731); experiment: OT_ER_ERaERb_0480: Odyssey Thera (OT) 8-hour HEK293T Protein-Complementation Assay for Estrogen Receptor-alpha/-beta Heterodimer (AID 2283352)
# T1 sequence (P03372 whole entry, looked up, the tested form may be a part): as above
# T1 sequence (Q92731 whole entry, looked up, the tested form may be a part): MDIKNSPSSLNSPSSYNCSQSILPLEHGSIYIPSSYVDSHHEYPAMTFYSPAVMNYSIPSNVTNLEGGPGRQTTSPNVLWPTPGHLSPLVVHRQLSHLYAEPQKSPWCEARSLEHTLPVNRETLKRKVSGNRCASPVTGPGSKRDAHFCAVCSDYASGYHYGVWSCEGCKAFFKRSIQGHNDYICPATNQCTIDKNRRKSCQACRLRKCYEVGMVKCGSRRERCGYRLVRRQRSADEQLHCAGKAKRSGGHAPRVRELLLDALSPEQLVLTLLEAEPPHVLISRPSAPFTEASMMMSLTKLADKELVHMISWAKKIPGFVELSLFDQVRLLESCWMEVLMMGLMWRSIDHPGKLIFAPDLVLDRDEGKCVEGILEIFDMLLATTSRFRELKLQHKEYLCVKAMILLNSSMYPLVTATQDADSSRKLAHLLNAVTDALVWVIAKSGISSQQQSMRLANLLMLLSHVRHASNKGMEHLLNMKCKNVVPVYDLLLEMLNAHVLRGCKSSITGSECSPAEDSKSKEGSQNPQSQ
# Outline: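 Fluorescence increase from reconstituted reporter fragments, quantified by laser scanning cytometer, reflects ER-alpha/ER-beta heterodimer formation in human HEK293T cells. Exposure 8 h; positive-direction fitting against DMSO vehicle.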
# [4] = target: T1, Estrogen receptor (Homo sapiens) + Estrogen receptor beta (Homo sapiens); experiment: OT_ER_ERaERb_1440: Odyssey Thera (OT) 24-hour HEK293T Protein-Complementation Assay for Estrogen Receptor-alpha/-beta Homodimer (AID 2283356);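 note: heteromer of ER alpha and ER beta binding domains; hits raise reporter fluorescence and both agonists and antagonists give an increase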
# Outline: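 Fragment complementation between ER alpha (310-547) and ER beta (263-489) ligand-binding domains in HEK293T cells; signal read 24 h post-dosing by laser scanning cytometer. Gain of fluorescence relative to DMSO fitted.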
# [5] = target: Estrogen receptor beta (Homo sapiens) (UniProt Q92731); experiment: OT_ER_ERbERb_0480: Odyssey Thera (OT) 8-hour HEK293T Protein-Complementation Assay for Estrogen Receptor-beta/-beta Homodimer (AID 2283357);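 note: active means signal gain over DMSO baseline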
# Estrogen receptor beta (Homo sapiens), sequence (Q92731 whole entry, looked up, the tested form may be a part): as above
# Outline: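 ER-beta LBD homodimer PCA stably expressed in HEK293T; 8 h compound exposure, then formaldehyde fixation and Draq5 staining. Gain in nuclear/cytoplasmic fluorescence intensity versus DMSO vehicle, read on laser scanning cytometer.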
# [6] = target: human Peroxisome Proliferator-activated Receptor alpha (PPARa), PPARA (gene 5465) (UniProt Q07869); experiment: NVS_NR_hPPARa: NovaScreen (NVS) Nuclear Receptor Binding Assay for human Peroxisome Proliferator-activated Receptor alpha (PPARa) (AID 2283359);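 note: activity means loss of TR-FRET signal versus DMSO baseline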
# human Peroxisome Proliferator-activated Receptor alpha (PPARa), PPARA (gene 5465), sequence (Q07869 whole entry, looked up): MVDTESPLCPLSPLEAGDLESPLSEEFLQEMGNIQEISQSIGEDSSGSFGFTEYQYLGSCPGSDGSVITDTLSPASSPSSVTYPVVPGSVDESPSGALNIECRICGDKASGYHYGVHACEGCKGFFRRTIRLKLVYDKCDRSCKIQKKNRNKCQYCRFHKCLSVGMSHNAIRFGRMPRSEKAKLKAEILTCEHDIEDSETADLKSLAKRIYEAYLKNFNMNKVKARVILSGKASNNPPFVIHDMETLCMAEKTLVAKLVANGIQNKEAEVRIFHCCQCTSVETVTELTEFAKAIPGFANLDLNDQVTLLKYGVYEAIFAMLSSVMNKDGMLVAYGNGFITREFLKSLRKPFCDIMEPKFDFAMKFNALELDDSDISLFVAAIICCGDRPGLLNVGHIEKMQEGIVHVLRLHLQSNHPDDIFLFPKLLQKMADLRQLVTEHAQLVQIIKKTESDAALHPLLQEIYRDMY
# Outline: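 Loss of TR-FRET binding signal relative to DMSO was measured 1 h after chemical addition to extracted receptor protein. Chemicals were first tested in duplicate at 25 uM, and actives were followed up in concentration series.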
# [7] = target: Androgen Receptor/SRC-1 Co-activator, AR (gene 367) (UniProt P10275); experiment: OT_AR_ARSRC1_0960: Odyssey Thera (OT) 16-hour HEK293T Protein-Complementation Assay for Androgen Receptor/SRC-1 Co-activator (AID 2283353);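 note: actives raise the signal above DMSO so potency reflects increased AR and SRC-1 complex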
# Androgen Receptor/SRC-1 Co-activator, AR (gene 367), sequence (P10275 whole entry, looked up): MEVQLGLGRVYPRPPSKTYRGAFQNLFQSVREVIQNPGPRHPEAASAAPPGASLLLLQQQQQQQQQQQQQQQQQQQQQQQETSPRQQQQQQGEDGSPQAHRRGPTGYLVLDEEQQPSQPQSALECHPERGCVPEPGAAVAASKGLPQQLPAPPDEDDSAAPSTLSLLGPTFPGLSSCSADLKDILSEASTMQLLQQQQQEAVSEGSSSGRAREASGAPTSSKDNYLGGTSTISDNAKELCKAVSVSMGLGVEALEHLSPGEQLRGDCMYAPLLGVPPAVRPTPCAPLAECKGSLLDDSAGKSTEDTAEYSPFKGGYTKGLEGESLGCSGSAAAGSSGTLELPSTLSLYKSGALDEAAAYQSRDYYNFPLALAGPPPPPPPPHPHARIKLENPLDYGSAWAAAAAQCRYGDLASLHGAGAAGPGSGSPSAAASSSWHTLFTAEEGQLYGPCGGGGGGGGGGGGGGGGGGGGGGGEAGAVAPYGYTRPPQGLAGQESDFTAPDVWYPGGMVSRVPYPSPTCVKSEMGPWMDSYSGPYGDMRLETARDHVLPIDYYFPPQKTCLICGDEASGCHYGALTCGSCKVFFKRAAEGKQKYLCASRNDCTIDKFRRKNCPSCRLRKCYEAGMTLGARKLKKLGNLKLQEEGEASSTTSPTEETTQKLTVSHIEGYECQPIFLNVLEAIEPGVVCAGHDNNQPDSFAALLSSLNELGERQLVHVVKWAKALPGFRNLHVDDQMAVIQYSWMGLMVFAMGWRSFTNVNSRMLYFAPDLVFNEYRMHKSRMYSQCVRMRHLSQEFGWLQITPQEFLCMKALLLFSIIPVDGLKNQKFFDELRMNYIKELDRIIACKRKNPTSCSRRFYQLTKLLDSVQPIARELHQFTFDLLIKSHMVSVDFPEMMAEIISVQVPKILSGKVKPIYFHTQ
# Outline: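 Endpoint is gain-of-signal N/C fluorescence ratio in the 488 nm channel versus DMSO, from at least 400 cells per image, measured 16 h post-dosing. Cells: HEK293T stably carrying split-Venus AR/SRC-1 complementation constructs.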
# [8] = target: Androgen Receptor/SRC-1 Co-activator, AR (gene 367) (UniProt P10275); experiment: OT_AR_ARSRC1_0480: Odyssey Thera (OT) 8-hour HEK293T Protein-Complementation Assay for Androgen Receptor/SRC-1 Co-activator (AID 2283354);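 note: hits raise the complementation signal above DMSO so AC50 marks enhancers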
# Outline: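 Reconstituted split-Venus YFP signal from AR–SRC-1 interaction, read by imaging 8 h post-dose in stable HEK293T lines. The 488 nm nucleus-to-cytoplasm ratio (≥400 cells/image) was fitted upward against DMSO.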
# [9] = target: Retinoic acid receptor alpha (Homo sapiens) (UniProt P10276); experiment: NVS_NR_hRAR_Antagonist: NovaScreen (NVS) Nuclear Receptor Binding Assay for human Retinoic Acid Alpha Receptor Antagonism (RAR) (AID 2283358)
# Retinoic acid receptor alpha (Homo sapiens), sequence (P10276 whole entry, looked up): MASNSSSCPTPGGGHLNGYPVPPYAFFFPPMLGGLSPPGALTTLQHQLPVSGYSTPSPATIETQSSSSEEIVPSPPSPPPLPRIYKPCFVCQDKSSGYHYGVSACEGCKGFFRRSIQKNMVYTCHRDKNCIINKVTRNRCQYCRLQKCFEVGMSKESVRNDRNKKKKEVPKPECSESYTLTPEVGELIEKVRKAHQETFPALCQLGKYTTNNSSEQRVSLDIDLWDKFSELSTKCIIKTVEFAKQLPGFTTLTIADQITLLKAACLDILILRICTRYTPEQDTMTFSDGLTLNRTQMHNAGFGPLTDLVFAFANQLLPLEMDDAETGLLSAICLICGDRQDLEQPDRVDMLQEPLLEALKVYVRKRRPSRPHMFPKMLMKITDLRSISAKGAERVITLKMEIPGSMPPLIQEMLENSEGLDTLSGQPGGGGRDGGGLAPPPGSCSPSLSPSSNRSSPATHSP
# Outline: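 RARalpha antagonism was read by TR-FRET as loss of binding signal versus DMSO, 2 h after chemical addition, in a biochemical format. Single-concentration duplicates (25 uM) were run first, and actives were retested in concentration series.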
compound,measurement,setting,value
CCCC(CC)c1ccccc1 (stereo unspecified),outcome,[1],inactive
same,outcome,[2],inactive
same,outcome,[3],inactive
same,outcome,[4],inactive
same,outcome,[5],inactive
same,outcome,[6],inactive
CC(=O)c1ccccc1O,outcome,[2],inactive
C=CCOC(=O)c1ccc(C(=O)OCC=C)c(C(=O)OCC=C)c1,outcome,[1],inactive
same,outcome,[2],inactive
same,outcome,[3],inactive
same,outcome,[4],inactive
same,outcome,[5],inactive
O=S(=O)(O)c1ccc(N=Nc2c(O)ccc3ccccc23)cc1,outcome,[1],inactive
same,outcome,[2],inactive
same,outcome,[4],inactive
O=C(OCCc1ccccc1)c1ccccc1,outcome,[2],inactive
COc1cc(O)c(C(=O)c2ccccc2)cc1S(=O)(=O)O,outcome,[2],inactive
same,outcome,[3],inactive
same,outcome,[7],inactive
same,outcome,[8],inactive
same,outcome,[4],inactive
same,outcome,[5],inactive
CCCCCCCCCCCCCC(=O)OC(C)C,outcome,[2],inactive
same,outcome,[3],inactive
same,outcome,[7],inactive
same,outcome,[8],inactive
same,outcome,[4],inactive
CCOC(=O)c1ccc(C)cc1,outcome,[2],inactive
same,outcome,[3],inactive
same,outcome,[4],inactive
CC12CCC(CC1)C(C)(C)O2,outcome,[2],inactive
Fc1ccc(Br)cc1,outcome,[2],inactive
CC1(C)[C@@H]2CC[C@@]1(C)C(=O)C2,outcome,[2],inactive
same,outcome,[3],inactive
same,outcome,[4],inactive
same,outcome,[5],inactive
NC(=O)Nc1ccccc1,outcome,[3],inactive
same,outcome,[4],inactive
same,outcome,[5],inactive
same,outcome,[9],inactive
CCc1cccc(C)c1N,AC50,[1],74.6 µM (active)
same,outcome,[2],inactive
same,outcome,[7],inactive
same,outcome,[8],inactive
CCCCC(CC)COC(=O)/C=C/c1ccc(OC)cc1 (stereo unspecified),outcome,[1],inactive
same,outcome,[2],inactive
same,AC50,[7],50 µM (active)
same,outcome,[8],inactive
CCCCCC(=O)OCC,outcome,[2],inactive
same,outcome,[3],inactive
same,outcome,[4],inactive
same,outcome,[5],inactive
O=C(O)c1ccc2c(c1)C(=O)OC2=O,outcome,[2],inactive
same,outcome,[3],inactive
same,outcome,[7],inactive
same,outcome,[4],inactive
same,outcome,[5],inactive
C=C(C)C1CC=C(C)CC1 (stereo unspecified),outcome,[2],inactive
COC(=O)c1ccccc1C,outcome,[2],inactive
same,outcome,[3],inactive
same,outcome,[4],inactive
CC(=O)OC1CCCCC1C(C)(C)C (stereo unspecified),outcome,[2],inactive
same,outcome,[3],inactive
same,outcome,[7],inactive
same,outcome,[8],inactive
same,outcome,[4],inactive
same,outcome,[5],inactive
CCCCC(C=O)CC (stereo unspecified),outcome,[1],inactive
same,outcome,[2],inactive
same,outcome,[3],inactive
same,outcome,[4],inactive
same,outcome,[5],inactive
CCC(C)(O)CCCC(C)C (stereo unspecified),outcome,[2],inactive
CCCC=C(C=O)CC,outcome,[1],inactive
same,outcome,[2],inactive
same,outcome,[4],inactive
same,outcome,[5],inactive
CC(C)COC(=O)CC(C(=O)OCC(C)C)S(=O)(=O)O (stereo unspecified),outcome,[2],inactive
same,outcome,[3],inactive
same,outcome,[4],inactive
same,outcome,[5],inactive
